The text below walks through data of PubChem BioAssay AID743129 (Broad Institute, 2013).

Results with a measured potency or affinity are listed apart. Active and inactive are the calls of the source.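 How the source made its calls: active means cytotoxic compounds whose fitted half-maximal concentration is at most twice the highest valid tested dose; inconclusive means flat curve with 30 to 70% cell loss, or poor fit; inactive means the rest, including signal rising instead of falling.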

A short description of the test: HepG2 cell cytotoxicity, dose response, cytotoxicity control, ATP luminescence, dry powder, set 2 (AID 743129). To be noted: HepG2 viability, ATP luminescence (CellTiter-Glo), 72 h; series mostly up to 26 µM. A general note: In ATP-based viability assays light output follows the ATP content of the culture.
Consider `CCOC(=O)c1c(-c2ccc(F)cc2)csc1NC(=O)CN1CCN(CC)CC1`, for which the compound was classed as inactive.

Regarding `CCOc1ccc(OCCn2c(=S)[nH]c3ccccc32)cc1`, the call was inactive.

With `Cc1ccc(OCCn2c(=S)[nH]c3ccccc32)cc1`, the compound was classed as inactive.

On to `Cc1ccc(OCCn2c(C)nc3ccccc32)cc1`, for which the result was inactive.

Take `Cc1ccc(C(C)C)c(OCCn2c(=S)[nH]c3ccccc32)c1`: the outcome was inactive.

On to `COC(=O)C1=C(C)N(Cc2ccccc2)C(=S)NC1c1ccc(Br)cc1` (stereo not drawn), for which the compound was called inactive.

In the case of `Cc1cccc(OCCn2c(=S)[nH]c3cc(C(F)(F)F)ccc32)c1`, the call was inactive.

Regarding `Fc1ccccc1OCCn1c(=S)[nH]c2ccccc21`, the compound was called inactive.

In the case of `COC(=O)C1=C(C)N(Cc2ccc(Cl)cc2)C(=S)NC1c1ccc(Br)cc1` (stereo not drawn), the compound was classed as inactive.

Turning to `CCOC(=O)c1c(-c2ccc(OC)cc2)csc1NC(=O)CN(C)CC(=O)N(C)C`, the compound was classed as inactive.

As for `c1ccc(OCCn2cnc3ccccc32)cc1`, the call was inactive.

Take `CCOC(=O)c1c(-c2ccc(F)cc2)csc1NC(=O)CN1CCN(C)CC1`: the compound was classed as inactive.

In the case of `S=c1[nH]c2ccccc2n1CCOc1ccc(Cl)cc1`, the result was inactive.

For `Cc1ccc(OCCn2cnc3ccccc32)cc1`, the call was inactive.

With `O=c1[nH]c2ccccc2n1CCOc1ccccc1`, the compound was called inactive.

Regarding `S=c1[nH]c2cccc(Cl)c2n1CCOc1ccccc1`, the call was inactive.

Regarding `S=c1[nH]c2ccccc2n1CCOc1ccccc1`, the result was inactive.

For `COC(=O)C1=C(C)N(Cc2ccc(Br)cc2)C(=S)NC1c1ccc(F)cc1` (stereo not drawn), the outcome was inactive.

On to `COC(=O)C1=C(C)N(Cc2ccc(Br)cc2)C(=S)NC1c1ccc(OC)cc1` (stereo not drawn), for which the outcome was inactive.

Consider `Cc1ccc(OCCn2c(=S)[nH]c3ccccc32)c(C(C)C)c1`, for which the outcome was inactive.

`Cc1ccc2c(c1)[nH]c(=S)n2CCOc1ccccc1`: the result was inactive.

With `Cc1ccccc1OCCn1c(=S)[nH]c2ccccc21`, the compound was called inactive.

As for `Fc1cccc2c1[nH]c(=S)n2CCOc1ccccc1`, the call was inactive.
